According to PubChem BioAssay:
Active and inactive are the calls of the source.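 Rule for the calls: active = growth inhibition above 50% at the single 2 µM test dose, taken to imply half-maximal potency below 2 µM; inactive = the rest.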

Test: antimalarial activity against Dd2 strain (AID 2302);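 note: 0% = DMSO untreated growth and 100% = chloroquine plus artemisinin killed control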
Details: P. falciparum Dd2 in RBCs, LDH growth readout, 72 h; at 2 µM; active compounds read high

Row | SMILES | growth inhibition
1 | Cc1cccc2[nH]c(-c3cccc(-c4cccc(CN5CCN(c6ccc(C#N)cn6)CC5)c4)c3)nc12 | 34% (inactive)
2 | C[C@H](Cc1ccc(OCCCCCCOc2ccc(C[C@@H](C)NC[C@H](O)c3cccc(Cl)c3)cc2)cc1)NC[C@H](O)c1cccc(Cl)c1 | 99% (active)
3 | COc1ccc(-n2ccnc2SCC(=O)Nc2cc(Cl)ccc2OC)c(OC)c1 | 92% (active)
4 | COc1ccccc1C1CCN(CCCCNC(=O)c2ccc(NC(=O)c3ccc(Cl)cc3)cc2)CC1 | 12% (inactive)
5 | COc1ccccc1CNc1ncc(-c2ccsc2)c(-c2nccs2)n1 | 84% (active)
6 | COc1ccc2c(NN=Cc3ccc(N(C)C)cc3)ccnc2c1 | 100% (active)
7 | NC1CCCN(Cc2cccc(-c3ccc(-c4nc5ccccc5[nH]4)s3)c2)C1 (stereo not given) | 88% (active)
8 | COc1cc2c(cc1C(F)(F)F)N(C(=O)Nc1cc(OC(F)(F)F)cc(-c3cccnc3)c1)CC2 | 49% (inactive)
9 | O=C(Cc1cnc[nH]1)Nc1ccc(-c2cccc(-c3nc4ccc(C(F)(F)F)cc4[nH]3)c2)cc1 | 95% (active)
10 | CCCOc1ccc(CCCON2C(N)=NC(N)=NC2(C)C)cc1 | 94% (active)
11 | CC(C)(C)NCCN(Cc1ccc(-c2ccc(C(F)(F)F)cc2)cc1)C(=O)Cn1c(CCc2cccc(F)c2F)nc(=O)c2ccccc21 | 68% (active)
12 | CC1(C)N=C(N)N=C(N)N1OCCNCc1ccc(Cl)cc1 | -2% (inactive)
13 | Cc1ccc(C2=NNC3(S2)C(=O)Nc2ccc(C)cc23)cc1 (stereo not given) | 89% (active)
14 | CCc1ccc(N2C(=O)C3C(Cc4ccc(OC(C)(C)C)cc4)NC4(C(=O)N(Cc5ccccc5)c5ccc(F)cc54)C3C2=O)cc1 (stereo not given) | 49% (inactive)
15 | CCNc1cc(C(=O)N[C@@H](Cc2ccc(Cl)cc2)[C@H](O)CNC2CCCCC2)cc(N2CCCCS2(=O)=O)c1 | 99% (active)
16 | CC(C)[C@H](NC(=O)NC1CCC(CCN2[C@@H]3CC[C@H]2CC(OC(=O)C(CO)c2ccccc2)C3)CC1)C(O)(c1ccccc1)c1ccccc1 (stereo not given in full) | 4% (inactive)
17 | CC(C)N1CCC(N(Cc2ccc(-c3ccc(C(F)(F)F)cc3)cc2)C(=O)Cn2c(CCc3cccc(F)c3F)cc(=O)c3c2CCC3)CC1 | 62% (active)
18 | c1ccc(Nc2nc(-c3ccccn3)cs2)nc1 | 93% (active)
19 | CCOC(=O)NC1=NC(C)(C)N(OCc2ccc(Cl)c(Cl)c2)C(N)=N1 | 90% (active)
20 | CCn1c(SCC(=O)Nc2cc(C(F)(F)F)ccc2Cl)nc2ccccc2c1=O | 95% (active)

Row | SMILES | growth inhibition
21 | COc1cc(NC(=O)/C=C/c2cccc3ccoc23)ccc1OCCN(C(C)C)C(C)C | 5% (inactive)
22 | COc1ccc(OCCCN2CCN(CC(c3ccc(F)cc3)N3CCN(C(C)C)CC3)CC2)c2ccccc12 (stereo not given) | 32% (inactive)
23 | Cc1cccc(Nc2nccc(NCC(O)c3cccc(C(F)(F)F)c3)n2)c1 (stereo not given) | 94% (active)
24 | Cc1cccc2[nH]c(-c3ccc(-c4ccc(NC(=O)C(=O)c5cccn5C)cc4)cc3)nc12 | 15% (inactive)
25 | CC(C)NCc1ccc(-c2cccc(-c3nc4ccccc4[nH]3)c2)cc1 | 34% (inactive)
26 | Cc1cccc2[nH]c(-c3ccc(-c4cccc(CN5CCN(c6ccncc6)CC5)c4)cc3)nc12 | 99% (active)
27 | CC(C)CN1CCCN(Cc2cccc(NC(=O)c3cc4ccccc4s3)c2)CC1 | 6% (inactive)
28 | Cc1cc(NCCCCCCN)nc(Nc2ccc(Cl)cc2)n1 | 26% (inactive)
29 | CCCCCCCN1CC[C@@H](CCCc2ccnc3ccc(OCCCCN=C(N)NO)cc23)[C@@H](CC)C1 | 39% (inactive)
30 | COc1cc(CCN(C)Cc2ccc(OC)c(OC)c2)ccc1NC(=O)c1cccc2c(=O)c3cccc(F)c3[nH]c12 | 26% (inactive)
31 | COc1ccc2nccc([C@@H](O)CN3CCC(NC[C@H](Cc4ccccc4)NC(=O)OC(C)(C)C)CC3)c2c1 | 86% (active)
32 | CC(=O)NCCNc1nccc(N2CCc3ncnc(Nc4ccc(OCc5cccc(F)c5)c(Cl)c4)c3C2)n1 | 100% (active)
33 | Cc1cc(N)c2cc(NC(=O)CCC(=O)Nc3ccc4nc(C)cc(N)c4c3)ccc2n1 | 77% (active)
34 | COc1cc(CNCCC(C)C)ccc1OCc1cccc(COc2ccc(CNCCC(C)C)cc2OC)c1 | 20% (inactive)
35 | O=C(/C=C/c1ccc(Cl)c(Cl)c1)NCCCCCCN1CCCN(C(=O)Nc2ccc(C(F)(F)F)cc2)CC1 | 25% (inactive)
36 | CN1CCN(CCCN(Cc2ccc(-c3ccc(CNCc4ccc5c(c4)OCO5)cc3)cc2)C(=O)Nc2ccccc2)CC1 | 77% (active)
37 | O=[N+]([O-])c1cccc(Nc2nccc(-c3cnn4ncccc34)n2)c1 | 74% (active)
38 | COc1ccc(C(=O)N[C@@H](CC(C)C)C(=O)N[C@H](/C=N/NC(=O)c2ccccc2)CCc2ccccc2)cc1OCCN1CCOCC1 | 86% (active)
39 | CC(C)CCNCc1c(O)ccc2ccccc12 | 51% (active)
40 | Cc1ccc(/C=C/C(=O)N2CCC(CCN3CCC(c4c[nH]c5ccccc45)CC3)CC2)cc1C | 5% (inactive)
